# Where “and” joins values, the source holds several entries; their conditions need not be identical. Equal entries are not always repeated. About 2,000 (36%) of roughly 5,500 compounds were called active. About 18% were inconclusive and are not listed. This is one part of the list. A number with no mark means an inactive call. Cut-off read from the data, not from the text of the source: active = normalized growth mostly below about 0.91 (no sharp cut-off); inconclusive = no clear call, values can overlap the other calls; inactive = mostly above about 0.92.
# Assay: chemical genetic growth profiling, strain panel (AID 1159580);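 note: tested at 20 µM; growth read once vehicle control cultures reached saturation at 30 °C; 1 = growth at the plate median or of vehicle wells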
# Conditions: growth OD
smiles,measurement,setting,value
CNCCC=C1c2ccccc2CCc2ccccc21,normalized growth,"S. cerevisiae deletion strains, locus YJR075W, strain HOC1, stronger effect = lower value",1.02 and 0.976
same,normalized growth,"S. cerevisiae deletion strains, locus YKL009W, strain mrt4, stronger effect = lower value",1.01
same,normalized growth,"S. cerevisiae deletion strains, locus YKL068W, stronger effect = lower value",1
same,normalized growth,"S. cerevisiae deletion strains, locus YKL085W, strain MDH1 (second series), stronger effect = lower value",1
same,normalized growth,"S. cerevisiae deletion strains, locus YKL085W, strain MDH1, stronger effect = lower value",1
same,normalized growth,"S. cerevisiae deletion strains, locus YKL160W, strain elf1, stronger effect = lower value",0.943
same,normalized growth,"S. cerevisiae deletion strains, locus YKL190W, strain CNB1, stronger effect = lower value",1.01
same,normalized growth,"S. cerevisiae deletion strains, locus YKR001C, strain vps1, stronger effect = lower value",1.06
same,normalized growth,"S. cerevisiae deletion strains, locus YKR026C, strain gcn3, stronger effect = lower value",0.975
same,normalized growth,"S. cerevisiae deletion strains, locus YKR091W, strain srl3, stronger effect = lower value",0.973
same,normalized growth,"S. cerevisiae deletion strains, locus YLL001W, strain dnm1, stronger effect = lower value",0.988
same,normalized growth,"S. cerevisiae deletion strains, locus YLL026W, stronger effect = lower value",0.978
same,normalized growth,"S. cerevisiae deletion strains, locus YLL041C, strain sdh2, stronger effect = lower value",0.985
same,normalized growth,"S. cerevisiae deletion strains, locus YLR027C, strain aat2, stronger effect = lower value",0.967
same,normalized growth,"S. cerevisiae deletion strains, locus YLR039C, strain RIC1, stronger effect = lower value",1.1
same,normalized growth,"S. cerevisiae deletion strains, locus YLR058C, strain SHM2, stronger effect = lower value",1.02
same,normalized growth,"S. cerevisiae deletion strains, locus YLR102C, strain apc9, stronger effect = lower value",1.01
same,normalized growth,"S. cerevisiae deletion strains, locus YLR113W, strain HOG1, stronger effect = lower value",1
same,normalized growth,"S. cerevisiae deletion strains, locus YLR221C, strain rsa3, stronger effect = lower value",0.991
same,normalized growth,"S. cerevisiae deletion strains, locus YLR258W, strain gsy2, stronger effect = lower value",0.957
same,normalized growth,"S. cerevisiae deletion strains, locus YLR262C, strain YPT6 (second series), stronger effect = lower value",1.01
same,normalized growth,"S. cerevisiae deletion strains, locus YLR262C, strain YPT6, stronger effect = lower value",1.13
same,normalized growth,"S. cerevisiae deletion strains, locus YLR268W, strain sec22, stronger effect = lower value",1.08
same,normalized growth,"S. cerevisiae deletion strains, locus YLR320W, strain mms22, stronger effect = lower value",0.967
same,normalized growth,"S. cerevisiae deletion strains, locus YLR330W, strain CHS5, stronger effect = lower value",1.01
same,normalized growth,"S. cerevisiae deletion strains, locus YLR342W, strain FKS1 (second series), stronger effect = lower value",0.977
same,normalized growth,"S. cerevisiae deletion strains, locus YLR342W, strain FKS1, stronger effect = lower value",0.91
same,normalized growth,"S. cerevisiae deletion strains, locus YLR357W, strain rsc2, stronger effect = lower value",0.956
same,normalized growth,"S. cerevisiae deletion strains, locus YLR370C, strain arc18, stronger effect = lower value",0.975
same,normalized growth,"S. cerevisiae deletion strains, locus YLR371W, strain rom2, stronger effect = lower value",1.02
same,normalized growth,"S. cerevisiae deletion strains, locus YLR384C, strain iki3, stronger effect = lower value",0.979
same,normalized growth,"S. cerevisiae deletion strains, locus YLR418C, strain cdc73, stronger effect = lower value",1.01
same,normalized growth,"S. cerevisiae deletion strains, locus YML016C, strain PPZ1, stronger effect = lower value",1.01
same,normalized growth,"S. cerevisiae deletion strains, locus YML032C, strain rad52, stronger effect = lower value",1.06
same,normalized growth,"S. cerevisiae deletion strains, locus YML120C, strain ndi1, stronger effect = lower value",0.986
same,normalized growth,"S. cerevisiae deletion strains, locus YML124C, strain tub3, stronger effect = lower value",1.01
same,normalized growth,"S. cerevisiae deletion strains, locus YMR058W, strain fet3, stronger effect = lower value",0.964
same,normalized growth,"S. cerevisiae deletion strains, locus YMR078C, strain ctf18, stronger effect = lower value",1.02
same,normalized growth,"S. cerevisiae deletion strains, locus YMR125W, strain sto1, stronger effect = lower value",0.933
same,normalized growth,"S. cerevisiae deletion strains, locus YMR129W, stronger effect = lower value",0.976
same,normalized growth,"S. cerevisiae deletion strains, locus YMR205C, strain PFK2, stronger effect = lower value",0.98
same,normalized growth,"S. cerevisiae deletion strains, locus YMR223W, strain ubp8, stronger effect = lower value",0.989
same,normalized growth,"S. cerevisiae deletion strains, locus YMR231W, strain pep5, stronger effect = lower value",0.974
same,normalized growth,"S. cerevisiae deletion strains, locus YMR263W, strain SAP30, stronger effect = lower value",1.01
same,normalized growth,"S. cerevisiae deletion strains, locus YMR307W, strain GAS1, stronger effect = lower value",1.02
same,normalized growth,"S. cerevisiae deletion strains, locus YNL067W, strain RPL9B, stronger effect = lower value",1.02
same,normalized growth,"S. cerevisiae deletion strains, locus YNL071W, strain lat1, stronger effect = lower value",0.987
same,normalized growth,"S. cerevisiae deletion strains, locus YNL128W, strain TEP1, stronger effect = lower value",1.01 and 1.07
same,normalized growth,"S. cerevisiae deletion strains, locus YNL153C, strain GIM3, stronger effect = lower value",1.02 and 0.984
same,normalized growth,"S. cerevisiae deletion strains, locus YNL175C, strain NOP13, stronger effect = lower value",1
same,normalized growth,"S. cerevisiae deletion strains, locus YNL183C, strain NPR1, stronger effect = lower value",0.938
same,normalized growth,"S. cerevisiae deletion strains, locus YNL197C, strain WHI3, stronger effect = lower value",1.01
same,normalized growth,"S. cerevisiae deletion strains, locus YNL209W, strain ssb2, stronger effect = lower value",0.984
same,normalized growth,"S. cerevisiae deletion strains, locus YNL224C, strain SQS1, stronger effect = lower value",1.02
same,normalized growth,"S. cerevisiae deletion strains, locus YNL233W, strain BNI4, stronger effect = lower value",1.01
same,normalized growth,"S. cerevisiae deletion strains, locus YNL248C, strain rpa49, stronger effect = lower value",0.952
same,normalized growth,"S. cerevisiae deletion strains, locus YNL250W, strain rad50, stronger effect = lower value",1.01
same,normalized growth,"S. cerevisiae deletion strains, locus YNL271C, strain bni1, stronger effect = lower value",1.01
same,normalized growth,"S. cerevisiae deletion strains, locus YNL298W, strain CLA4, stronger effect = lower value",1.02
same,normalized growth,"S. cerevisiae deletion strains, locus YNL307C, strain MCK1, stronger effect = lower value",1.01
same,normalized growth,"S. cerevisiae deletion strains, locus YNL322C, strain KRE1 (second series), stronger effect = lower value",0.98
same,normalized growth,"S. cerevisiae deletion strains, locus YNL322C, strain KRE1, stronger effect = lower value",1.01 and 0.982
same,normalized growth,"S. cerevisiae deletion strains, locus YNR049C, strain mso1, stronger effect = lower value",0.98
same,normalized growth,"S. cerevisiae deletion strains, locus YNR052C, strain pop2, stronger effect = lower value",1.02
same,normalized growth,"S. cerevisiae deletion strains, locus YOL006C, strain TOP1, stronger effect = lower value",0.969
same,normalized growth,"S. cerevisiae deletion strains, locus YOL012C, strain htz1",0.912
same,normalized growth,"S. cerevisiae deletion strains, locus YOL147C, strain pex11, stronger effect = lower value",1.02
same,normalized growth,"S. cerevisiae deletion strains, locus YOR001W, strain rrp6, stronger effect = lower value",0.988
same,normalized growth,"S. cerevisiae deletion strains, locus YOR061W, strain CKA2, stronger effect = lower value",1.01
same,normalized growth,"S. cerevisiae deletion strains, locus YOR069W, strain VPS5, stronger effect = lower value",1.01
same,normalized growth,"S. cerevisiae deletion strains, locus YOR070C, strain gyp1, stronger effect = lower value",0.978
same,normalized growth,"S. cerevisiae deletion strains, locus YOR080W, strain dia2, stronger effect = lower value",0.967
same,normalized growth,"S. cerevisiae deletion strains, locus YOR083W, strain WHI5 (second series), stronger effect = lower value",1.01
same,normalized growth,"S. cerevisiae deletion strains, locus YOR083W, strain WHI5, stronger effect = lower value",0.898
same,normalized growth,"S. cerevisiae deletion strains, locus YOR106W, strain vam3, stronger effect = lower value",0.949
same,normalized growth,"S. cerevisiae deletion strains, locus YOR136W, strain idh2, stronger effect = lower value",1.01
same,normalized growth,"S. cerevisiae deletion strains, locus YOR144C, strain elg1, stronger effect = lower value",1.03
same,normalized growth,"S. cerevisiae deletion strains, locus YOR184W, strain ser1, stronger effect = lower value",1.04
same,normalized growth,"S. cerevisiae deletion strains, locus YOR231W, strain MKK1, stronger effect = lower value",1.01
same,normalized growth,"S. cerevisiae deletion strains, locus YOR265W, strain rbl2, stronger effect = lower value",0.989
same,normalized growth,"S. cerevisiae deletion strains, locus YOR270C, strain vph1, stronger effect = lower value",0.731 (active)
same,normalized growth,"S. cerevisiae deletion strains, locus YOR290C, strain snf2, stronger effect = lower value",0.928
same,normalized growth,"S. cerevisiae deletion strains, locus YOR316C, strain cot1, stronger effect = lower value",1.02
same,normalized growth,"S. cerevisiae deletion strains, locus YPL051W, strain arl3, stronger effect = lower value",0.956
same,normalized growth,"S. cerevisiae deletion strains, locus YPL055C, strain LGE1, stronger effect = lower value",1.05 and 0.967
same,normalized growth,"S. cerevisiae deletion strains, locus YPL078C, strain atp4, stronger effect = lower value",0.959
same,normalized growth,"S. cerevisiae deletion strains, locus YPL106C, strain sse1, stronger effect = lower value",0.983
same,normalized growth,"S. cerevisiae deletion strains, locus YPL240C, strain hsp82, stronger effect = lower value",1
same,normalized growth,"S. cerevisiae deletion strains, locus YPL241C, strain CIN2, stronger effect = lower value",1.01
same,normalized growth,"S. cerevisiae deletion strains, locus YPL256C, strain CLN2, stronger effect = lower value",0.962
same,normalized growth,"S. cerevisiae deletion strains, locus YPR119W, strain clb2, stronger effect = lower value",1.01
same,normalized growth,"S. cerevisiae deletion strains, locus YPR141C, strain kar3, stronger effect = lower value",1.01
same,normalized growth,"S. cerevisiae deletion strains, locus YPR163C, strain tif3, stronger effect = lower value",1.03
same,normalized growth,"S. cerevisiae deletion strains, locus YPR167C, strain met16, stronger effect = lower value",1.02
same,normalized growth,"S. cerevisiae deletion strains, strain wtn01, stronger effect = lower value",1.05
same,normalized growth,"S. cerevisiae strains, strain wild type, stronger effect = lower value",1.01

# From PubChem BioAssay AID1159580 (chemical genetic matrix, 2015)
